Bioassay records as filed in PubChem.
The list is not random: actives were taken first. Their share in the collection is about 2%.
TLR4-MyD88 BLA: blocks binding of human TLR4 to MyD88 | O00206+Q99836 | HeLa CL3-4 TLR4/MyD88 BLA complementation, FRET ratio | inhibition, % at 8.4 µM | hit rate 0.18% among 200,000 | AID 861; in the data active = inhibition above about 25%
ABHD5-PLIN5 inh: blocks binding of human ABHD5 to perilipin-5. Q00G26+Q8WTS1. Split G. princeps luciferase complementation, luminescence, 4 h. inhibition, % at 4 µM. hit rate 0.78% among 360,000. AID 602281;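 active = inhibition above the mean inhibition across every tested compound plus 3 SD, cut at about 22% in these data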
Exocytosis inh: lytic granule exocytosis inhibition | TALL-104 LAMP-1 surface exposure, flow cytometry; cells stimulated with thapsigargin and PMA | inhibition, % at 10 µM | hit rate 0.66% among 360,000;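 active = inhibition above about 55%, limit read from the data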
B2AR ag: agonists of human beta-2 adrenergic receptor inducing internalization; response, % (concentration not given with the values); Am2.2-beta2AR cells, FAP receptor internalization, flow cytometry; hit rate 0.43% among 340,000; AID 504454;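 active = response above a set limit, near 3 SD of response in nonfluorescent compounds, cut at about 42% in these data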
Target sequence (P07550 whole entry, looked up): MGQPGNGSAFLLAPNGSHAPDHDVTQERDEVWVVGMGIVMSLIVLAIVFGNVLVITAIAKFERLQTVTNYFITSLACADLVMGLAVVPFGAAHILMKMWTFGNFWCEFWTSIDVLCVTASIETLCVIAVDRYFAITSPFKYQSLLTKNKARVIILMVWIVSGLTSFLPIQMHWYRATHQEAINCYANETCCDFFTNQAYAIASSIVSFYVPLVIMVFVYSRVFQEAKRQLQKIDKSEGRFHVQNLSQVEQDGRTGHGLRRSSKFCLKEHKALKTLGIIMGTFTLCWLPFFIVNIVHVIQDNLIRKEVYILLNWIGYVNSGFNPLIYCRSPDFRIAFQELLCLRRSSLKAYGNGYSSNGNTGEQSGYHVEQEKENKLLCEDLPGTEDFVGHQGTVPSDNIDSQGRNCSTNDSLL
TLR9-MyD88 inh: inhibitors of human TLR9-MyD88 binding | inhibition, % at 4.98 µM | hit rate 0.21% among 340,000 | CHO BLA complementation TLR9-MyD88, CCF4 FRET ratio | Q9NR96+Q99836;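 active = inhibition above the mean over all tested compounds plus 3 SD, cut at about 21% in these data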
NOD2-RIPK2 inh: NOD2-RIPK2 protein interaction inhibition; CHO BLA complementation NOD2-RIPK2, CCF4 ratio; inhibition, % at 4.98 µM; hit rate 0.38% among 360,000; AID 624267; in the data active = inhibition above about 21%
Exocytosis CP01: blocks lytic granule exocytosis. shares compounds with Exocytosis inh. TALL-104 cells, LAMP-1 externalization, flow cytometry; stimulated with PMA plus thapsigargin. inhibition, % at 10 µM. hit rate 11% among 1,500. AID 651954; in the data active = inhibition above about 60%
Each line names hits and unclear results; the compound was inactive in the other large screens (follow-up assays come after a bar, where shown).

COc1ccccc1NC(=O)c1ccc(C(=O)c2ccccc2)o1	Exocytosis inh 86.3 | Exocytosis CP01 inactive
O=C(Cc1cccs1)Nc1nc(-c2ccc(F)cc2F)cs1	Exocytosis inh 63.6 | Exocytosis CP01 inactive
COC(=O)c1ccc(SCC(=O)NCc2ccccc2)c([N+](=O)[O-])c1	none (no result: TLR4-MyD88 BLA)
COC(=O)C1=C(C)N(Cc2ccco2)C(=O)N[C@@H]1c1ccc(Br)cc1	Exocytosis inh 56 (no result: TLR4-MyD88 BLA) | Exocytosis CP01 inactive
CCOC(=O)[C@]12CCCC=C1N(Cc1ccco1)C(=O)[C@H](CC(=O)N1CCOCC1)C2	none (no result: TLR4-MyD88 BLA, B2AR ag, TLR9-MyD88 inh)
CC(C)C[C@H]1CN(CCCC[C@H]2CNC(=O)C(=O)N2CCC2CCCCC2)C(=O)C(=O)N1CC1CCCCC1	none (no result: TLR4-MyD88 BLA, B2AR ag, TLR9-MyD88 inh)
CSc1ncc(Cl)c(C(=O)Nc2cccnc2)n1	Exocytosis inh 79.4 (no result: TLR4-MyD88 BLA) | Exocytosis CP01 inactive
Nc1c([N+](=O)[O-])cc2c3c(cccc13)CC2	none (no result: TLR4-MyD88 BLA, B2AR ag, TLR9-MyD88 inh)
O=C(NNc1c2ccccc2nc2ccccc12)c1ccc(O)cc1O	none
O=C(NCc1cccnc1)c1ccc(-c2ccc(Cl)cc2)o1	none
COc1ccc(OC)c(Nc2nc(C3CC3)nc3c2nnn3Cc2ccccc2)c1	Exocytosis inh 60 | Exocytosis CP01 inactive
CCN(CC)C(=O)c1cccc(-c2csc(C(O)c3cccc(OC)c3)n2)c1 (configuration not stated)	none (no result: TLR4-MyD88 BLA, B2AR ag, TLR9-MyD88 inh)
COc1ccc(-c2cc(-c3ccccc3)c(C#N)c(S(C)=O)n2)cc1 (configuration not stated)	Exocytosis inh 64, B2AR ag 44 | Exocytosis CP01 inactive
CC(C)Oc1ccc(C(=O)CCN2CCOCC2)cc1	Exocytosis inh 59 (no result: TLR4-MyD88 BLA) | Exocytosis CP01 inactive
CCc1nc2ccc(C(=O)NCCCN3CCCC3=O)cn2c1N(CC)CCOC	none (no result: TLR4-MyD88 BLA, B2AR ag, TLR9-MyD88 inh)
Cc1oc(-c2ccc(Cl)cc2)nc1CS(=O)CC(=O)NCCCN1CCN(Cc2ccccc2)CC1 (configuration not stated)	Exocytosis inh 75 (no result: TLR4-MyD88 BLA) | Exocytosis CP01 inactive
COc1cccc(O)c1CN1CCC(C(=O)Nc2ccc(-c3cccc(C)c3)cc2)CC1	Exocytosis inh 66 (no result: TLR4-MyD88 BLA) | Exocytosis CP01 inactive
CCC1Oc2ccc(C)cc2N(CC(=O)N(Cc2ccc(C)o2)C2CCCC2)C1=O (configuration not stated)	Exocytosis inh 66 | Exocytosis CP01 inactive
C#Cc1ccc([C@H]2C=C(C(=O)OCC=C)O[C@@H](OCC)[C@@H]2CCCO)cc1	Exocytosis inh 78 | Exocytosis CP01 inactive
O=c1cc(CO)[nH]nc1CO	none (no result: TLR4-MyD88 BLA, B2AR ag)
c1ccc(-c2cc3nc(NCc4cccs4)nc(NCc4ccc5occc5c4)c3s2)cc1	none (no result: TLR4-MyD88 BLA, B2AR ag, TLR9-MyD88 inh)
CCC(C)[C@H](NC(=O)Nc1ccccc1F)C(=O)OC (some centres not stated)	Exocytosis inh 83 (no result: TLR4-MyD88 BLA) | Exocytosis CP01 inactive
Cc1[nH]c2ccccc2c1C(c1ccccn1)N1CCC(C(N)=O)CC1 (configuration not stated)	Exocytosis inh 56.8 | Exocytosis CP01 inactive
O=C(O)c1ccc(N/N=C/c2cc3c(cc2[N+](=O)[O-])OCO3)cc1	none
COc1cc2c(cc1OC)C(c1ccc(-c3ccc(Cl)c(Cl)c3)o1)=NCC2	Exocytosis inh 93.6 | Exocytosis CP01 90.6
CCOc1ccc(Br)cc1S(=O)(=O)Nc1cccc(S(=O)(=O)N2CCOCC2)c1	Exocytosis inh 97 (no result: TLR4-MyD88 BLA) | Exocytosis CP01 inactive
Cc1noc(C)c1S(=O)(=O)N(C)C[C@H]1Oc2c(NC(=O)Nc3ccccc3)cccc2C(=O)N([C@H](C)CO)C[C@@H]1C	Exocytosis inh 65.4 (no result: TLR4-MyD88 BLA) | Exocytosis CP01 inactive
Cc1ccccc1NC(=O)COC(=O)c1ccc(S(C)(=O)=O)c([N+](=O)[O-])c1	none
COC(=O)Nc1ccc(S(=O)(=O)NC2CCS(=O)(=O)C2)cc1 (configuration not stated)	Exocytosis inh 64 (no result: TLR4-MyD88 BLA) | Exocytosis CP01 inactive
Cc1ccc(-c2nn(-c3ccccc3)cc2CNCc2ccccc2)cc1	Exocytosis inh 70.3 (no result: TLR9-MyD88 inh) | Exocytosis CP01 91.7
CCCCCCCN1CCC(=O)N([C@H](CO)CC(C)C)CC1	Exocytosis inh 81.3 (no result: TLR4-MyD88 BLA) | Exocytosis CP01 inactive
CCN(c1ccc(OC)cc1)S(=O)(=O)c1ccc(-c2cc(C)no2)s1	Exocytosis inh 75 (no result: TLR4-MyD88 BLA) | Exocytosis CP01 inactive
CCOc1ncccc1C(=O)OC(C)C(=O)Nc1ccc(N2CCOCC2)cc1 (configuration not stated)	none (no result: TLR4-MyD88 BLA)
CCCS(=O)(=O)N1CCCC(C(=O)Oc2ccccc2Cl)C1 (configuration not stated)	Exocytosis inh 68 (no result: TLR4-MyD88 BLA) | Exocytosis CP01 inactive
COc1ccc(CN(C)C(=O)c2cccc(S(=O)(=O)N3CCCc4ccccc43)c2)c(OC)c1OC	none (no result: TLR4-MyD88 BLA)
O=C(Nc1ccc(S(=O)(=O)NC2=NCCCCC2)cc1)c1cccc(OC(F)F)c1	none (no result: TLR4-MyD88 BLA, B2AR ag)
Cc1ccc(CN2C(=O)c3ccccc3NC2c2cc(Br)ccc2O)cc1 (configuration not stated)	Exocytosis inh 74 (no result: TLR4-MyD88 BLA) | Exocytosis CP01 inactive
COc1ccc(CNC(=O)CC[C@H]2O[C@@H](n3ccc(=O)[nH]c3=O)[C@H](O)[C@@H]2O)cc1	none (no result: TLR4-MyD88 BLA, B2AR ag, TLR9-MyD88 inh)
Cc1ccc(C(=O)N/C(=C\c2ccc(-c3ccccc3[N+](=O)[O-])o2)C(=O)NCCCN(C)C)cc1	Exocytosis inh 77.4 (no result: TLR4-MyD88 BLA) | Exocytosis CP01 inactive
O=C(NCCc1ccc(Cl)cc1)C1CCN(S(=O)(=O)c2ccc(Br)s2)CC1	Exocytosis inh 65 | Exocytosis CP01 inactive
CCOc1ccc(S(=O)(=O)N2CCN(Cc3ccc4c(c3)OCO4)CC2)cc1C	Exocytosis inh 65.3 (no result: TLR4-MyD88 BLA) | Exocytosis CP01 inactive
O=S(=O)(c1ccccc1)c1nnn2c1nc(NC1CCN(Cc3ccccc3)CC1)c1cc(Cl)ccc12	Exocytosis inh 64 (no result: TLR4-MyD88 BLA) | Exocytosis CP01 69
COc1ccc(OC)c(NCCN2C(=O)c3ccccc3C2=O)c1	none (no result: TLR4-MyD88 BLA, B2AR ag)
COc1ccc(Br)cc1CNC(=O)C1CCCN(S(=O)(=O)N2CC(C)CC(C)C2)C1 (configuration not stated)	Exocytosis inh 70 (no result: TLR4-MyD88 BLA) | Exocytosis CP01 inactive
CCOC(=O)c1cc(-c2cccc([N+](=O)[O-])c2)on1	Exocytosis inh 66.0 | Exocytosis CP01 inactive
Cc1ccc(C(=O)c2ccccc2C(=O)OCC(=O)N2CC(C)CC(C)C2)cc1 (configuration not stated)	none (no result: TLR4-MyD88 BLA)
CC1(C(=O)NS(=O)(=O)C2CC2)CCCN(C(=O)c2cc3ccccc3s2)C1 (configuration not stated)	none (no result: TLR4-MyD88 BLA, B2AR ag, TLR9-MyD88 inh)
CCN1CCN(CCCNC(=O)c2ccc3c(c2)NC(=O)/C(=C\c2cccc(C)c2)S3)CC1	none (no result: TLR4-MyD88 BLA)
Cc1ccc(S(=O)(=O)CCC(=O)c2ccc(O)cc2O)cc1	Exocytosis inh 104 | Exocytosis CP01 inactive
COc1ccc(Cl)cc1-c1cc(C(=O)NCc2ccc(C(F)(F)F)cc2)[nH]n1	Exocytosis inh 86.4 (no result: TLR4-MyD88 BLA, B2AR ag, TLR9-MyD88 inh) | Exocytosis CP01 inactive
COc1ccc(Br)cc1CN(C)C(=O)c1ccccc1OCc1c(C)noc1C	none (no result: TLR4-MyD88 BLA)
